The record followed here is ChEMBL document CHEMBL1961873, “Compounds: GSK PKIS; Assays: Nanosyn kinase panel” (2012).

For orientation: inhibition means the change of the read-out against control, counted positive when it falls.

Assay [1] concerns the target T1, Ephrin type-B receptor 2 (Homo sapiens) (UniProt P29323).
T1 sequence (whole entry): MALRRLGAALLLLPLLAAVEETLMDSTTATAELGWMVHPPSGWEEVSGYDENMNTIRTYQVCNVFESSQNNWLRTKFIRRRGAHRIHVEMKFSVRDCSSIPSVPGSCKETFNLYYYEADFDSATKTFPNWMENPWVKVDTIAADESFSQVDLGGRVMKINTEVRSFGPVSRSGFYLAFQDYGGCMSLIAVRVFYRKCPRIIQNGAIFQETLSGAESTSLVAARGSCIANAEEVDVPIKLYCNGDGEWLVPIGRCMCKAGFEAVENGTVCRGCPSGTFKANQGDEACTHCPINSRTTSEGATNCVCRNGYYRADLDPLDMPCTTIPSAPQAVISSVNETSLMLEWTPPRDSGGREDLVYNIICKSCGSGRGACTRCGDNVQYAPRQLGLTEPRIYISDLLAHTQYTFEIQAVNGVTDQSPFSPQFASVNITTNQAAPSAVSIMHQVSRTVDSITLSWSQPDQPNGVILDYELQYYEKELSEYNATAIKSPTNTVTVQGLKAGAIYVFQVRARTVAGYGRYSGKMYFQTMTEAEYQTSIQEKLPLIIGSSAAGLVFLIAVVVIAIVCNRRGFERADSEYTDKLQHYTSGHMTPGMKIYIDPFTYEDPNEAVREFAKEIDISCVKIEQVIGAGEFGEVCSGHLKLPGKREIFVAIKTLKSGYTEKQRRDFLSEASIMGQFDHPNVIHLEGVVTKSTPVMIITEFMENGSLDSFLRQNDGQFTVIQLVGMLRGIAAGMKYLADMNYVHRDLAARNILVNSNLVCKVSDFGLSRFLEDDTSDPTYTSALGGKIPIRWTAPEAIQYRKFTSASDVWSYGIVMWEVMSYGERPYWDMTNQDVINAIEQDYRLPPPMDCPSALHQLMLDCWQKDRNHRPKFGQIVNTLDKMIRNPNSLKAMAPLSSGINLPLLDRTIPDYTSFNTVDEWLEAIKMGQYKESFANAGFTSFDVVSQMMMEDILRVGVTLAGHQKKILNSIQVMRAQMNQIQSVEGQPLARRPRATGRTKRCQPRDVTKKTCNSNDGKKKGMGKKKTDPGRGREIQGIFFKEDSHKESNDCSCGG
To be noted: at 1 µM.

The target in assay [2] is T2, Ephrin type-B receptor 3 (Homo sapiens) (UniProt P54753).
T2 sequence (whole entry): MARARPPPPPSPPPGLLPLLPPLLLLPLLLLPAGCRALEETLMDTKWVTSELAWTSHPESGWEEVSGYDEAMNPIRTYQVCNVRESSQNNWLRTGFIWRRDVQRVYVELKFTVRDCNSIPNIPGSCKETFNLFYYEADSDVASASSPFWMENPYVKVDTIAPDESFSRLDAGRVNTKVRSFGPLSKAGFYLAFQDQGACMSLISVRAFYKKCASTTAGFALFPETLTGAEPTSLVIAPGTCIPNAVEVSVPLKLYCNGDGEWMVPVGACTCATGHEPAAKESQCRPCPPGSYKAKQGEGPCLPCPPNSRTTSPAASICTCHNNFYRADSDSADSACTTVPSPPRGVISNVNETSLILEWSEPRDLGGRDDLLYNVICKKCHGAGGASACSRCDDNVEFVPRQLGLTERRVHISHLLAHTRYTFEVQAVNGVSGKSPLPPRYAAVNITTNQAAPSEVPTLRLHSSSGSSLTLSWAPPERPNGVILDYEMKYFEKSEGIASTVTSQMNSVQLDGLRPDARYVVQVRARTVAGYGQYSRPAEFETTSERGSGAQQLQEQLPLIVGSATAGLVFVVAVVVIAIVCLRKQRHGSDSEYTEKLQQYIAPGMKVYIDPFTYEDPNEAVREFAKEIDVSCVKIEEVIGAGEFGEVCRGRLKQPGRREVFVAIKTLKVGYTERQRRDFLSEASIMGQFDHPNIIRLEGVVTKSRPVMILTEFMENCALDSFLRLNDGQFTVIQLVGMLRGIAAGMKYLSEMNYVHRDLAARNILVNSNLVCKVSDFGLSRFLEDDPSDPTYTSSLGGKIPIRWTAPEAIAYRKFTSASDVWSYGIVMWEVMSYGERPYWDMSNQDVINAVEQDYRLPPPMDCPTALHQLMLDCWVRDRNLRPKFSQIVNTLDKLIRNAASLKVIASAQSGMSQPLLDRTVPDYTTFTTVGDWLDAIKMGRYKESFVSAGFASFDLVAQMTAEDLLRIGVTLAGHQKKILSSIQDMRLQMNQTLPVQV
To be noted: at 0.1 µM.

The target of assay [3] is T2, Ephrin type-B receptor 3 (Homo sapiens). To be noted: at 1 µM.
The target of assay [4] is T3, Ephrin type-B receptor 4 (Homo sapiens) (UniProt P54760).
T3 sequence (whole entry): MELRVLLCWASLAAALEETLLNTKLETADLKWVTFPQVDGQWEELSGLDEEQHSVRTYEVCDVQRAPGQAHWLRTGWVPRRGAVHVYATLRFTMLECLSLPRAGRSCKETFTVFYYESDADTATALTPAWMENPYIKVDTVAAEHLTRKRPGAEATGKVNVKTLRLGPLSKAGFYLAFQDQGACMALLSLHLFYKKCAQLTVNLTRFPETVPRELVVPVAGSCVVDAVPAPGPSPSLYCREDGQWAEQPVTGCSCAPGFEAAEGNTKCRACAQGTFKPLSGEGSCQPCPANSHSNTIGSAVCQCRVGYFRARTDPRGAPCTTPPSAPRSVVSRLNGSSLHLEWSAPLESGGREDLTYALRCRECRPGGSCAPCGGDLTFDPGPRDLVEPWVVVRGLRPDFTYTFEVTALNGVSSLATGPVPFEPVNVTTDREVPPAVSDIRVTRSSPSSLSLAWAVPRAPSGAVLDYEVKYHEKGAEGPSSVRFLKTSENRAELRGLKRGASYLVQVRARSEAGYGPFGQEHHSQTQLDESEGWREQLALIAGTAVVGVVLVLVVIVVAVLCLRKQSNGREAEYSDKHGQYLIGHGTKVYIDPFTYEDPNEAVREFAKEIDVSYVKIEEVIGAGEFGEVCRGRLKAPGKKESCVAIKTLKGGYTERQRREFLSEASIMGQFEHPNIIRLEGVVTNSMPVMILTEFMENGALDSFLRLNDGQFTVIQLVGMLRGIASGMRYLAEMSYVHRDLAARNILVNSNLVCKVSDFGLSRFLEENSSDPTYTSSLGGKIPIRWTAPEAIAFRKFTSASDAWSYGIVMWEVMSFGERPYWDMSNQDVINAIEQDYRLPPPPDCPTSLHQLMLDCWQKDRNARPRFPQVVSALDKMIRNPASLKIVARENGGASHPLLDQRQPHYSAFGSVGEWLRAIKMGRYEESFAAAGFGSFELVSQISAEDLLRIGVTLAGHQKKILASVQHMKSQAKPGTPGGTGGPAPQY
To be noted: at 0.1 µM.

In assay [5] the target is T3, Ephrin type-B receptor 4 (Homo sapiens). To be noted: at 1 µM.
Assay [6] concerns the target Receptor tyrosine-protein kinase erbB-2 (Homo sapiens) (UniProt P04626). To be noted: at 0.1 µM.
Assay [7] has the same target. To be noted: at 1 µM.
The target in assay [8] is Receptor tyrosine-protein kinase erbB-4 (Homo sapiens) (UniProt Q15303). To be noted: at 0.1 µM.
The target is the same in assay [9]. To be noted: at 1 µM.
Assay [10] has as its target Tyrosine-protein kinase Fer (Homo sapiens) (UniProt P16591). To be noted: at 0.1 µM.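 Note: reported figures are averaged percent inhibition of FER.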

Receptor tyrosine-protein kinase erbB-2 (Homo sapiens), sequence (P04626 whole entry): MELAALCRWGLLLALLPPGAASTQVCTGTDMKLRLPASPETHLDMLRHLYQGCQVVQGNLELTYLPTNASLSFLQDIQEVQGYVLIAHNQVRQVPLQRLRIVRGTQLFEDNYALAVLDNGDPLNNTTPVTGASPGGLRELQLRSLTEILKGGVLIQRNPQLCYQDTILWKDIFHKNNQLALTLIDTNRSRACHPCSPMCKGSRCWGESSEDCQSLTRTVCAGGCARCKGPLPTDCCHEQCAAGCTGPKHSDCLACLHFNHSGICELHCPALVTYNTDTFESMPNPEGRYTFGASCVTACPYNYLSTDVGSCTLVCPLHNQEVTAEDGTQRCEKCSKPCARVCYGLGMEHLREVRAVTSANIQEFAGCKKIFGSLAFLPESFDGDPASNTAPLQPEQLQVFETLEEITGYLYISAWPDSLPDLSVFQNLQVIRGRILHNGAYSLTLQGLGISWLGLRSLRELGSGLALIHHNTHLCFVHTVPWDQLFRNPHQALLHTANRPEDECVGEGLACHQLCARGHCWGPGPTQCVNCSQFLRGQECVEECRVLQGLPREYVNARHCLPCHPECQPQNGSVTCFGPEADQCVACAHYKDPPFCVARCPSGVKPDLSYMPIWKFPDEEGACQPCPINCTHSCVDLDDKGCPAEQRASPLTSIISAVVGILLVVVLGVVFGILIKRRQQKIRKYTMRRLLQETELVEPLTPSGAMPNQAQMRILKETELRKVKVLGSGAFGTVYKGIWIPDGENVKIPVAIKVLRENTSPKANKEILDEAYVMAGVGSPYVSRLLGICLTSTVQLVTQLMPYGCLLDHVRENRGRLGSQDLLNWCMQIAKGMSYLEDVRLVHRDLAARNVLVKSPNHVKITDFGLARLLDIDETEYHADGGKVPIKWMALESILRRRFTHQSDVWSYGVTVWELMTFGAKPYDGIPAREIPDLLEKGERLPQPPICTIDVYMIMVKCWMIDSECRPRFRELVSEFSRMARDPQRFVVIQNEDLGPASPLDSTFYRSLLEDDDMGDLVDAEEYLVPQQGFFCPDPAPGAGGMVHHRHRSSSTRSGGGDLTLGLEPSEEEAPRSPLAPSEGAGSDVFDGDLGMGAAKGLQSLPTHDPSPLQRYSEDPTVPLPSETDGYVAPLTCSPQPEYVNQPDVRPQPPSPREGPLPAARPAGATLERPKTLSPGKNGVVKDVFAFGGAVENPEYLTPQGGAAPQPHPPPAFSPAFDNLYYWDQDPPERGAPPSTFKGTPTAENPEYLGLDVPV
Receptor tyrosine-protein kinase erbB-4 (Homo sapiens), sequence (Q15303 whole entry): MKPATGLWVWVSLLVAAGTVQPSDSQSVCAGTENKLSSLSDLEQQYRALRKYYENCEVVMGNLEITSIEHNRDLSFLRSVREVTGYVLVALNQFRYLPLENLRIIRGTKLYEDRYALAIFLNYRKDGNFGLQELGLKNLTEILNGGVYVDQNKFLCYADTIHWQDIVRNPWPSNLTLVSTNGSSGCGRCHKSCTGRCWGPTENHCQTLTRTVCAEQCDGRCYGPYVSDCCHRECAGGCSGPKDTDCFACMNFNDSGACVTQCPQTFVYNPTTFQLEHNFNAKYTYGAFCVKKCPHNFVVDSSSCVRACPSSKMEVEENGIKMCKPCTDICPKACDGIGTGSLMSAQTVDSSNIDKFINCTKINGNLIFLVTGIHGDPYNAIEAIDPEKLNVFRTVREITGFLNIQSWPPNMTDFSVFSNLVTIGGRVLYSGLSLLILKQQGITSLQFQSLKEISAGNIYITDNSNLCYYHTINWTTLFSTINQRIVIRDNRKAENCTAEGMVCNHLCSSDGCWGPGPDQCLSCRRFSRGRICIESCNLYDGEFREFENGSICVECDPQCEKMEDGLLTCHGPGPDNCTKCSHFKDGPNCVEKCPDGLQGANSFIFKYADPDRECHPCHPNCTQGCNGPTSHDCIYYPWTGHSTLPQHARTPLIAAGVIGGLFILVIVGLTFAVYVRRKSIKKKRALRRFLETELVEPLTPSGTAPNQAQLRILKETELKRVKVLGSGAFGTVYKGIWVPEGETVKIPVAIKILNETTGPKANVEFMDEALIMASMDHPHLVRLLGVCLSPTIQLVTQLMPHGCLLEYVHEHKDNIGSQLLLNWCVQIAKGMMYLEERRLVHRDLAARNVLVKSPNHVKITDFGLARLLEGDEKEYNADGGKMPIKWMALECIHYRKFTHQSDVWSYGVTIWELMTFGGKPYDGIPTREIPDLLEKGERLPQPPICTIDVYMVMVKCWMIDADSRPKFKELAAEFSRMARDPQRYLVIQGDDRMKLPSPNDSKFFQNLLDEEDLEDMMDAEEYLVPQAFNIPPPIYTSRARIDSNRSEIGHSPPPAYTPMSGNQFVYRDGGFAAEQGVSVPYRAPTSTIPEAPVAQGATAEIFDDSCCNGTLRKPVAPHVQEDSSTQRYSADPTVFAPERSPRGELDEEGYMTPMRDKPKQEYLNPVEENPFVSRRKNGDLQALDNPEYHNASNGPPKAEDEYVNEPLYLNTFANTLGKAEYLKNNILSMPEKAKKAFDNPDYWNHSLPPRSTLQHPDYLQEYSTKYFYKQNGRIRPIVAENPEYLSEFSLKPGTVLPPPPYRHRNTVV
Tyrosine-protein kinase Fer (Homo sapiens), sequence (P16591 whole entry, looked up): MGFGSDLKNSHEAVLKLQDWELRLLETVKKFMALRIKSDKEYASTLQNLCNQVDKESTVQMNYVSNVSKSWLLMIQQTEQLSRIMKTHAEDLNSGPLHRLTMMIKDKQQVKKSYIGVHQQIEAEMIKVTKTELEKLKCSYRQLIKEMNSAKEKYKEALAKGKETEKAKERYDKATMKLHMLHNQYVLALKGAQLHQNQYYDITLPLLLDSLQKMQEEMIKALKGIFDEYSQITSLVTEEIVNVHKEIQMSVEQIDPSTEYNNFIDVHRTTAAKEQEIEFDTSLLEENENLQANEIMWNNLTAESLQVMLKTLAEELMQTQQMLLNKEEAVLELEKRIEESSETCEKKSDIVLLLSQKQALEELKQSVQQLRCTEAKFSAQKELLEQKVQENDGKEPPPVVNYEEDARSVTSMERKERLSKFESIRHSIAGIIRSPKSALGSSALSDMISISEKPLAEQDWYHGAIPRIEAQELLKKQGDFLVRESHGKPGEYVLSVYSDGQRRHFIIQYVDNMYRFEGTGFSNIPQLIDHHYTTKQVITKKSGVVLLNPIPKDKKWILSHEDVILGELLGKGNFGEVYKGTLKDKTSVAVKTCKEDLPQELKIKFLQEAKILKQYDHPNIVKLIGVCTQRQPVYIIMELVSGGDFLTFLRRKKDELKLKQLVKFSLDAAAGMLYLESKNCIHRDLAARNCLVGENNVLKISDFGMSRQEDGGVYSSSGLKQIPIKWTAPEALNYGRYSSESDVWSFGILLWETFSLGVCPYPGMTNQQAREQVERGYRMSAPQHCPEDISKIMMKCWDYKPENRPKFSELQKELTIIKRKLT

As for `CCCN1CCC(Oc2cc(Nc3nc(Nc4cccc(F)c4C(N)=O)c4cc[nH]c4n3)c(OC)cc2Cl)CC1`, the inhibition in assay [1] is 13.7%; in assay [2], 1.47%; in assay [3] it was -1.18%; in [4] it was -0.64%; in [5], 0.69%; in assay [6], 0.9%. The inhibition in assay [7] came to 1.3%; in assay [8], 0.71%; in assay [9], 0.3%; in assay [10] it was 3.76%.

Take `COc1ccccc1Nc1ncc(-c2ccccc2)o1`: the inhibition in [1] is 10.8%; in [2] it was 2.82%; in assay [3], 3.43%; in assay [4], 1.6%; in assay [5] it was 5.33%; in [6], 0.38%. Further, the inhibition in assay [7] stood at 6.93%; in [8], 8.18%; in assay [9], 15.7%; in assay [10], 4.02%.

In the case of `Cc1cc(O)cc(C)c1/C=C/c1cncc(-c2nn[nH]n2)c1`, the inhibition in assay [1] was 61.5%; in [2], -0.26%; in assay [3], 5.69%; in assay [4] it was 3.89%; in assay [5], 46.2%; in assay [6], 1.86%. Moreover, the inhibition worked out at 0.56% in assay [7], 12.1% in [8], 36.7% in assay [9] and 4.18% in assay [10].

In the case of `COc1cc(C=NNc2ncnc3c2cnn3-c2ccccc2)ccc1O`, the inhibition is 18.2% in assay [1]; 3.59% in [2]; -2.55% in [3]; 2.58% in assay [4]; 9.64% in [5]; 1.75% in [6]. The inhibition in [7] was -2.49%; in assay [8], 3.71%; in assay [9] it was 6.51%; in [10], -3.39%.

Turning to `CCn1c(-c2nonc2N)nc2c(C#CC(C)(C)O)nc(CN3CCCC3)cc21`, the inhibition in [1] was -4.07%; in assay [2], 2.42%; in [3], -2.06%; in assay [4] it was 1.15%; in [5] it was 0.96%; in assay [6] it was -1.45%. Also, the inhibition was -6.25% in [7], 3.95% in [8], -0.29% in assay [9] and -1.64% in [10].

For `COC(=O)Nc1nc2cc(Oc3cccc(NC(=O)Nc4cc(C(F)(F)F)ccc4F)c3)ccc2[nH]1`, the inhibition in [1] is 8.15%; in [2] it was 2.88%; in assay [3] it was 0.33%; in [4] it was 0.65%; in assay [5], 2.71%; in assay [6] it was -1.15%. The inhibition was -2.43% in assay [7], 3.99% in assay [8], 6.3% in assay [9] and 0.75% in [10].

For the compound `COC(=O)Nc1nc2cc(Oc3ccc(NC(=O)Nc4cccc(C(=O)O)c4)cc3)ccc2[nH]1`, the inhibition is 3.77% in [1]; -0.56% in assay [2]; -3.97% in assay [3]; -2.57% in assay [4]; -4.05% in assay [5]; -0.03% in [6]. The inhibition in assay [7] is 3.5%; in assay [8] it was 2.52%; in assay [9], 0.22%; in [10], -1.22%.

On to `N#Cc1c(NC(=O)c2cccc3ccccc23)sc2c1CCCC2`, for which the inhibition in assay [1] worked out at 6.91%; in assay [2], 5.39%; in assay [3] it was 3.56%; in assay [4], 3.79%; in [5] it was 3.28%; in assay [6], 1.65%. Also, the inhibition in assay [7] was -0.24%; in [8], 6.37%; in assay [9], 8.55%; in assay [10], 2.88%.

`COc1cc2ncn(-c3cc(O[C@H](C)c4ccccc4Cl)c(C(N)=O)s3)c2cc1OC`: the inhibition in assay [1] was found to be 21.9%; in assay [2] it was 3.78%; in assay [3], 5.92%; in assay [4] it was 4.27%; in assay [5] it was 7.03%; in [6], 2.23%. Besides, the inhibition in assay [7] turned out to be 7.82%; in assay [8], 7.95%; in assay [9], 14%; in [10] it was 4.62%.
